GSH fluor: compound fluoresces at 488/530 nm on GSH beads. GSH beads flow cytometry, compound fluorescence 488/530 nm; active compounds read high. fluorescence (KMESF) at 10 µM. 190,000 compounds, 0.25% hits. AID 1776; in the data active = fluorescence above about 89;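 also: glutathione beads carrying GST-tagged Bcl family fusion proteins plus one bare bead set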
RGS7-Gao reg: regulators of human RGS7-Galphao interaction. P09471. Multiplexed bead flow cytometry, RGS7-Galphao binding; actives lie on both sides. AID 1439. 220,000 compounds, 0.35% hits. binding response (% of control), % at 10 µM; in the data active = binding response below about 49% or above about 150%; inconclusive = no clear call, values can overlap the other calls; inactive = in between;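 also: fluorescent Galphao held in activated GDP-AlF4 state binding bead-coupled RGS7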
RGS8-Gao reg: human RGS8-Galphao interaction regulation; multiplexed bead flow cytometry, RGS8-Galphao binding; actives lie on both sides; response (percent of control binding), % at 10 µM; 220,000 compounds, 0.34% hits; in the data active = response below about 60% or above about 140%; inactive = in between;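 also: Galphao activated as the GDP aluminium fluoride complex binding bead-coupled RGS8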
RGS16-Gao: modulates binding between human RGS16 and Galphao; O15492+P09471; bead-based flow cytometry RGS16-Galphao binding, fluorescence; actives lie on both sides; binding response (% of control), % at 10 µM; 220,000 compounds, 0.38% hits;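 also: Galphao activated by GDP with aluminum fluoride before binding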
Avidin fluor: compound fluoresces at 488/530 nm on avidin beads. compound fluorescence 488/530 nm, flow cytometry; active compounds read high. fluorescence (KMESF) at 10 µM. 220,000 compounds, 0.38% hits; in the data active = fluorescence above about 47
RGS4-Gao reg: human RGS4-Galphao interaction regulation; P09471; Multiplexed bead flow cytometry, RGS4-Galphao binding; actives lie on both sides; binding response (% of control), % at 10 µM; 220,000 compounds, 0.33% hits; AID 1415; in the data active = binding response below about 49% or above about 150%; inactive = in between;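 also: fluorescent Galphao activated with aluminum fluoride binding bead-coupled RGS4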
RGS-Gao: modulates binding between human RGS4 and Galphao; RGS4–Galpha-o binding response, % at 10 µM; multiplexed bead flow cytometry, RGS–Galpha-o binding; 1,600 compounds, 99% hits; shares compounds with RGS16-Gao;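 also: fluorescently labeled Galpha-o bound to GDP with aluminium fluoride binding biotinylated RGS beads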
Target sequence (P09471 whole entry, looked up): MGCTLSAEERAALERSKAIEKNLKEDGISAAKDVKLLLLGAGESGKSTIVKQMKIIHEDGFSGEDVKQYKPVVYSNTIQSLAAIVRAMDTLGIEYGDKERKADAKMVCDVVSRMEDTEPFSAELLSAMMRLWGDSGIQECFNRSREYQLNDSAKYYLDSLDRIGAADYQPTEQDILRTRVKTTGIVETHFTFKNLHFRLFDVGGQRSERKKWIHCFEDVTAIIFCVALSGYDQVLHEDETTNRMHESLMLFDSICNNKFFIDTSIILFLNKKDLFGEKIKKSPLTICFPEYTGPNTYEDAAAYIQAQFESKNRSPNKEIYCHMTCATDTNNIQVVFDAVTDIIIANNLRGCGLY
Target sequence (P49798 whole entry, looked up): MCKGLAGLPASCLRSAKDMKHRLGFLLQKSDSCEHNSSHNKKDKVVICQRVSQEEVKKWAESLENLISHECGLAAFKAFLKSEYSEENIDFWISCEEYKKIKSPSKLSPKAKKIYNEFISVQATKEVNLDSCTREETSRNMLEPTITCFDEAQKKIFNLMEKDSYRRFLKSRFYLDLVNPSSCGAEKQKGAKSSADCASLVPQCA
Biotin-avidin: interferes with biotinylated probe binding to avidin beads. inhibition, % at 10 µM. shares compounds with RGS16-Gao. streptavidin beads, fluorescein-biotin binding, flow cytometry. 1,700 tested, under 10 active;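 active = inhibition above 50%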;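 also: median green fluorescence of gated singlet beads compared with DMSO control wells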
RGS8-Gao confirm: RGS8-Galphao interaction regulation, single point confirmation; binding response (% of control), % at 10 µM; shares compounds with RGS16-Gao; bead-based flow cytometry RGS8-Galphao binding, fluorescence; actives lie on both sides; 1,700 compounds, 3% hits; in the data active = binding response below about 72% or above about 130%; inactive = in between;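 also: Galphao activated as GDP AlF4 complex before binding bead RGS8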
RGS7-Gao confirm: RGS7-Galphao interaction regulation, single point confirmation. shares compounds with RGS16-Gao. bead-based flow cytometry RGS7-Galphao binding; actives lie on both sides. response (percent of control binding), % at 10 µM. 1,700 compounds, 7.8% hits; in the data active = response below about 75% or above about 130%; inactive = in between;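 also: fluorescent Galphao activated with GDP and aluminum fluoride binding bead-coupled RGS7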
RGS16-Gao single: RGS16-Galphao interaction regulation, single point confirmation. shares compounds with RGS16-Gao. bead-based flow cytometry, RGS16-Galphao binding; actives lie on both sides. response (% of control binding), % at 10 µM. 1,700 compounds, 4% hits; in the data active = response below about 74% or above about 130%; inactive = in between;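 also: Galphao activated as the GDP aluminium fluoride complex binding bead-coupled RGS16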
RGS4-Gao single: RGS4-Galphao interaction regulation, single point confirmation. shares compounds with RGS16-Gao. RGS4-Galphao binding, multiplexed bead flow cytometry; actives lie on both sides. binding response (% of control), % at 10 µM. 1,700 compounds, 4% hits. AID 1840; in the data active = binding response below about 74% or above about 130%; inactive = in between
RGS19-Gao single: RGS19-Galphao interaction regulation, single point confirmation; shares compounds with RGS16-Gao; bead-based flow cytometry RGS19-Galphao binding; actives lie on both sides; response (percent of control binding), % at 10 µM; 1,700 compounds, 5% hits; in the data active = response below about 50% or above about 160%; inactive = in between
Target sequence (P09471 whole entry, looked up): as the sequence (P09471 whole entry, looked up) above
Target sequence (P49795 whole entry, looked up): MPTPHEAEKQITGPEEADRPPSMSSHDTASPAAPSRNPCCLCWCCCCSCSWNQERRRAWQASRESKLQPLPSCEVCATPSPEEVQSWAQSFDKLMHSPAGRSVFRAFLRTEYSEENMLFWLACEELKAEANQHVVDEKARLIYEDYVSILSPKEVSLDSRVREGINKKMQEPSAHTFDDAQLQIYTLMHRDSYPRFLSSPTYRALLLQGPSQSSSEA
Numbers stand for hits; 0 = inactive; ? = inconclusive; - = no result shown; [ ] = dose if it differs, or a comment. Hits are enriched below; roughly 1.2% of the tested compounds scored in any of these assays. Unless noted, no rule for the calls is given here.

SMILES | GSH fluor | RGS7-Gao reg | RGS8-Gao reg | RGS16-Gao | Avidin fluor | RGS4-Gao reg | Biotin-avidin | RGS8-Gao confirm | RGS7-Gao confirm | RGS16-Gao single | RGS4-Gao single | RGS19-Gao single | others
COc1cc(C(=S)N2CCOCC2)ccc1OC(=O)c1cc([N+](=O)[O-])c(C)c([N+](=O)[O-])c1 | 0 | 0 | 0 | 6.2 | 0 | 0 | 0 | 0 | 0 | 0 | 0 | 0 | RGS-Gao=86
COc1cccc(/C=N/NC(=O)c2ccc(=O)n(C)c2)c1OC | 0 | 0 | 0 | 0 | 0 | 0 | - | - | - | - | - | -
O=C(COc1ccc(Br)cc1)N1CCN(c2ccc([N+](=O)[O-])c(N3CCCCC3)c2)CC1 | 0 | 0 | 0 | 0 | 0 | 0 | - | - | - | - | - | -
CCN1CCN(C(=O)Cn2nc(-c3ccc(Cl)cc3)ccc2=O)CC1 | 0 | 171[activator] | 0 | 0 | 0 | 0 | 0 | 0 | 0 | 0 | 0 | 0 | RGS-Gao=105
Cc1ccc(C2=N/C(=C/N3CCOCC3)C(=O)O2)cc1 | 0 | 0 | 0 | 0 | 0 | 0 | - | - | - | - | - | -
COc1ccc(CCNC(=O)COC(=O)C23CC4CC(CC(Br)(C4)C2)C3)cc1 | 0 | 0 | 0 | 14 | 0 | 0 | 0 | 0 | 0 | 0 | 0 | 0 | RGS-Gao=91
COc1ccc(C2=[N+](C)CCn3cccc32)c(OC)c1 | 0 | 0 | 0 | 205[activator] | 0 | 160[activator] | 0 | 0 | 0 | 0 | 0 | 0
C#CCOC(=O)C(NC(=O)c1ccccc1)=C(C)C | 0 | 0 | 0 | -38.4 | 0 | 0 | 0 | 0 | 0 | 0 | 0 | 0 | RGS-Gao=77.8
O=C(NCCCn1ccnc1)/C(=C\c1cccs1)NC(=O)c1cccs1 | 0 | 0 | 0 | 0 | 0 | 0 | - | - | - | - | - | -
Cc1ccc(S(=O)(=O)Nc2nc(C)cc(NN)n2)cc1 | - | ? | 0 | 0 | 0 | 0 | - | - | - | - | - | -
CC1CCCCN1C(=O)Nc1cccc(C(F)(F)F)c1 (stereo unspecified) | 0 | 0 | 0 | 0 | 0 | 0 | - | - | - | - | - | -
O=C(Nc1c(C(=O)Nc2ccccc2)cnn1-c1ccccc1)c1ccco1 | 0 | 0 | 0 | 0 | 0 | 0 | - | - | - | - | - | -
Cc1cc(-c2n[nH]c(=S)n2/N=C/c2cc([N+](=O)[O-])ccc2Cl)n[nH]1 | 0 | 0 | 0 | -2.0 | 0 | 0 | 0 | 0 | 0 | 0 | 0 | 0 | RGS-Gao=83.4
Cc1nc2ccc(C(=O)OCc3ccccc3Br)cc2nc1C | 0 | 0 | 0 | 0 | 0 | 0 | - | - | - | - | - | -
COCCNC(=O)c1ccc(C(=O)NCCOC)s1 | 0 | - | - | - | - | 233[activator] | 0 | 0 | 0 | 0 | 0 | 0
c1ccc(Oc2cc(-c3ccccc3)nc(-c3ccccc3)n2)cc1 | 0 | 18 | 39 | 19 | 0 | 27 | 0 | 0 | 0 | 0 | 0 | 0
COc1ccc(NC(=O)Cn2c(=O)n(-c3ccccc3)c(=O)c3oc4ccccc4c32)c(OC)c1 | 0 | 0 | 0 | 232.5[activator] | 0 | 0 | 0 | 0 | 0 | 0 | 0 | 0 | RGS-Gao=106.1
CC(=O)c1cc(F)c(N2CCN(C(=O)COc3ccccc3F)CC2)cc1C | 0 | 0 | 0 | 0 | 0 | 0 | - | - | - | - | - | -
COc1ccccc1/C=N/NC(=O)c1ccc(-c2ccccc2)cc1 | 0 | 0 | 0 | 191[activator] | 0 | 0 | 0 | 0 | 61 | 0 | 0 | 0 | RGS-Gao=117
CCCN1C(=O)c2ccc(C(=O)Nc3cc(C)on3)cc2C1=O | 0 | 0 | 0 | 0 | 0 | 0 | - | - | - | - | - | -
CC(=O)N1C(Nc2ccc(Cl)cc2)CCN1c1ccccc1 (stereo unspecified) | 0 | - | - | - | - | - | 0 | 0 | 0 | 0 | 0 | 0
CCOc1ccc(C(=O)/C=C/c2ccc(SC)cc2)cc1 | 0 | 0 | 0 | 0 | 0 | 0 | - | - | - | - | - | -
CN(C)[C@@H]1C(=O)C(C(=O)NCN2CCCC2)=C(O)[C@@]2(O)C(=O)C3=C(O)c4c(O)cccc4[C@@](C)(O)C3CC12 (stereo partly specified) | 0 | 8.3 | 18 | 0 | 0 | 21 | 0 | 53 | 26 | 54 | 60 | 35
NS(=O)(=O)c1ccc(CCNC(=O)c2ccc3nc4ccc(Cl)cc4c(=O)n3c2)cc1 | 0 | 0 | 0 | 0 | 0 | 0 | - | - | - | - | - | -
Nc1ccccc1N1CCOCC1 | 0 | 0 | 0 | 0 | 0 | 0 | - | - | - | - | - | -
SMILES | GSH fluor | RGS7-Gao reg | RGS8-Gao reg | RGS16-Gao | Avidin fluor | RGS4-Gao reg | Biotin-avidin | RGS8-Gao confirm | RGS7-Gao confirm | RGS16-Gao single | RGS4-Gao single | RGS19-Gao single | others
COc1ccc(Cn2c(=S)[nH]c3ccsc3c2=O)cc1 | 0 | 0 | 0 | 0 | 0 | 0 | - | - | - | - | - | -
CCn1cnc2sc(C(=O)N(Cc3ccc(N(C)C)cc3)Cc3ccco3)c(C)c2c1=O | 0 | 0 | 0 | 0 | 0 | 0 | - | - | - | - | - | -
O=C(COC(=O)CNC(=O)c1cccc([N+](=O)[O-])c1)NCc1ccco1 | 0 | ? | 0 | 0 | 0 | 0 | - | - | - | - | - | -
CCOC(=O)CNC(=O)c1ccc(SCC)cc1 | - | ? | 0 | 0 | 0 | 0 | - | - | - | - | - | -
CCN(CC)c1ccc(N/C(N)=N/c2nc(C(F)(F)F)cc(=O)[nH]2)cc1 | 0 | 0 | 0 | 0 | 0 | 0 | - | - | - | - | - | -
CCOc1ccc(C(=O)/C=C/c2cc(OC)c(OC)c(OC)c2)cc1 | 0 | ? | 0 | 0 | 0 | 0 | - | - | - | - | - | -
CCc1c(O)c(/C(C)=N\O)c(=O)n(-c2ccccc2)c1-c1ccccc1 | 0 | 0 | 0 | 271[activator] | 0 | 0 | 0 | 0 | 0 | 0 | 0 | 0 | RGS-Gao=111
NS(=O)(=O)c1ccc(S(=O)(=O)N2CCCC2)cc1 | 0 | 0 | 0 | 0 | 0 | 0 | - | - | - | - | - | -
COC(=O)C1CCN(C2CC(=O)N(c3cc(C)cc(C)c3)C2=O)CC1 (stereo unspecified) | 0 | 0 | 0 | 0 | 0 | 0 | - | - | - | - | - | -
Cc1cccc(OCC(=O)N2CCCc3ccccc32)c1 | 0 | 0 | 0 | 0 | 0 | 0 | - | - | - | - | - | -
COc1ccc(/C=N/Nc2ncnc3sc4c(c23)CCCC4)cc1OC | 0 | 0 | 0 | 0 | 0 | 0 | - | - | - | - | - | -
Cc1cc(NC(=O)C2CCC2)n(-c2ccccn2)n1 | 0 | 6.5 | 14 | 3.5 | 0 | 8.2 | 0 | 0 | 0 | 0 | 0 | 0
CCCn1c(SCC(=O)N2CCCC(C)C2)nnc1-c1cccnc1 (stereo unspecified) | 0 | 0 | 0 | 0 | 0 | 0 | - | - | - | - | - | -
COc1ccc(CNCCC(c2ccc(OC(C)C)cc2)C(C)C)cc1OC (stereo unspecified) | 0 | 0 | 142[activator] | 0 | 0 | 0 | 0 | 0 | 0 | 0 | 0 | 0 | RGS-Gao=117
O=C(c1cc(-c2cccnc2)nc2ccccc12)N1CCCc2ccccc21 | 0 | 0 | 0 | 13 | 0 | 0 | 0 | 0 | 0 | 0 | 0 | 0 | RGS-Gao=96
